Inconclusive results are not listed. Active and inactive are the calls of the source. Calls follow the shape of the dose curve; as a rule, active = well fitted activation curve with a large enough effect; inconclusive = small, poorly fitted or top-dose-only effect; inactive = no such curve, though single readings can be large or run the other way.
What follows are molecules tested against Rap guanine nucleotide exchange factor 3 (Homo sapiens) (UniProt O95398) (assay: Confirmatory qHTS for agonist of cAMP-regulated guanine nucleotide exchange factor 3 (EPAC1) (AID 1645881; also: nearly all actives have a fitted effect of over 75% in size;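 as to activation: EPAC1 catalysed release of BODIPY-GDP from Rap1B seen as fluorescence loss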)). Settings: EPAC1 Rap1B BODIPY-GDP exchange fluorescence; series mostly up to 154 µM.
Potency is read from the fitted curve at half-maximal effect.

Rap guanine nucleotide exchange factor 3 (Homo sapiens), sequence (O95398 whole entry, looked up): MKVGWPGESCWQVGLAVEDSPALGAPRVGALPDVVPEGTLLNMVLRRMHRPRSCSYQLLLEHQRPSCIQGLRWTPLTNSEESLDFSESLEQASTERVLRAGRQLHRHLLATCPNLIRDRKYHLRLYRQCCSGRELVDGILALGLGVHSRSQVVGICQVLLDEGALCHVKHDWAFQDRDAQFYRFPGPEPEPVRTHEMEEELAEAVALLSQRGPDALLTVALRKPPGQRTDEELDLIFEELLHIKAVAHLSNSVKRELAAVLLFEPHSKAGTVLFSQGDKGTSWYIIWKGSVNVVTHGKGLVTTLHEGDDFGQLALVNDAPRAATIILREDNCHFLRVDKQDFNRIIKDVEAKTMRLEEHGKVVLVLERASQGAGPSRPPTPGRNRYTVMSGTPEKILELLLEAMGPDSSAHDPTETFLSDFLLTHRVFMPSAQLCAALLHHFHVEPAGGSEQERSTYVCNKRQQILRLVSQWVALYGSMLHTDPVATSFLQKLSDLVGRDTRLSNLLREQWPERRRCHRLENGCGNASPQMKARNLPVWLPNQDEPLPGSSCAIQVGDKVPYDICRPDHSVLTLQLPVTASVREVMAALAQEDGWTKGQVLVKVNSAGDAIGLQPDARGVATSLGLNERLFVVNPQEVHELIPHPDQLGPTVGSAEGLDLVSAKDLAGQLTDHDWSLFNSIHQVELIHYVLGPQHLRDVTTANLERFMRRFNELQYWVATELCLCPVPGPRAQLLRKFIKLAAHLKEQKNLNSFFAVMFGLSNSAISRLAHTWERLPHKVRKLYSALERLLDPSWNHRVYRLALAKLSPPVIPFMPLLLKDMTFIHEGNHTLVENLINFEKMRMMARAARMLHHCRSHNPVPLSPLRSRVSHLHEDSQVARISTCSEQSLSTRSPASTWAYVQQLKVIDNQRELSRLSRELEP

Potency, inactive:
CC(=O)Nc1ccc(Nc2nnc(-c3ccc(O)cc3)c3ccccc23)cc1
O=[N+]([O-])c1cccc(S(=O)(=O)Nc2cccc(-c3ccc(N4CCCC4)nn3)c2)c1
Cc1nn(-c2ccccc2)c2nc(N)c(C#N)c(-c3ccc(O)c(O)c3)c12
Cc1ccc2c(c1)N(Cc1cccc(Cl)c1)C(=O)c1cccnc1O2
Cc1cc(C)c2c(CN3CCCC3)cc(=O)oc2c1
COc1ccc(/C=C2\SC(=S)N(CCC(=O)N3CCCCC3CCO)C2=O)cc1 (stereo not given)
O=C(c1ccccc1Cc1ccccc1)N1CCN(S(=O)(=O)c2ccccc2Br)CC1
Clc1ccc(OCCn2c(-c3ccco3)nc3ccccc32)cc1
Cc1cc2ccccn2c1C(=O)c1ccc(Cl)c([N+](=O)[O-])c1
COc1ccc(CNc2ncnc3onc(-c4ccc(F)cc4)c23)cc1
N#C/C(=C\c1ccc(-c2ccccc2C(=O)O)o1)c1nc2ccccc2[nH]1
Cc1csc2nc(-c3cccc(NC(=O)c4cccc(F)c4)c3)cn12
COc1ccc(Cl)cc1C1CC(=O)Nc2cc3c(cc21)OCCO3 (stereo not given)
Cc1nc2c(C(=O)NCc3ccccc3Cl)c[nH]n2c(=O)c1Cc1cccc(Cl)c1
CCOc1ccccc1C(=O)N1CCc2cc(OC)c(OC)cc2C1COc1ccc(OC)cc1 (stereo not given)
COc1ccc(C(=O)NCCn2cc(SCc3cccc(F)c3)c3ccccc32)cc1OC
Cc1ccc(-c2nc3ccc(C)cn3c2Cc2cccc(F)c2)cc1
Cc1ccccc1C1(O)c2ccccc2-c2ccccc21
COc1ccc(OC)c(NC(=O)CSc2ncnc3sc(C)cc23)c1
O=C(Nc1cccc(S(=O)(=O)NCc2ccco2)c1)c1cc(-c2ccccc2)nc2ccccc12
Cc1ccc2c(c1)-c1c(cnn1CC(=O)N1CCN(c3cccc(C(F)(F)F)c3)CC1)CO2
COC(=O)c1ccc(OCC2c3cc(OC)c(OC)cc3CCN2C(=O)c2ccc(OC)cc2)cc1 (stereo not given)
Nc1nc(CSc2ccc(Cl)cc2)nc(N2CCCCC2)n1
Cc1ccc(C)c(Oc2nc3c(c(=O)n(C)c(=O)n3C)n2Cc2ccccc2)c1
C#Cc1ccc([C@H]2C=C(C(=O)NCc3ccccc3)O[C@@H](OCC)[C@@H]2CCCO)cc1
O=c1[nH]c(Nc2ccc(F)cc2)cc2ccccc12
CCOc1cc2c(cc1/C=C/c1noc(C)c1[N+](=O)[O-])OC(C)C2 (stereo not given)
Cc1nc(N)sc1-c1csc(Nc2ncccn2)n1
O=S(=O)(c1cccc2ccccc12)N1CCCCC1
O=C(Cn1c(=O)c2ccccc2n(CC(=O)Nc2ccc(Cl)cc2)c1=O)NCCc1ccccc1
Cc1nc2ccccc2c2oc(C(=O)Nc3ccc4c(c3)OCCO4)cc12
Cc1ccccc1OCC(=O)Nc1ccc(C(=O)OCc2cc(=O)n3c(C)csc3n2)cc1
COc1ccccc1CN(C)C(=O)C(c1ccccc1)c1ccccc1
CCn1c(SCC(=O)c2ccc(O)c(O)c2)nnc1-c1ccccc1OC
O=C(Nc1ccc(-c2cn3ccccc3n2)cc1)c1cccs1
COc1ccc(-c2ccc(C(=O)NC(C)C)c3occc23)c(C)c1
CCOC(=O)Nc1cc2c(c(N)n1)N=C(c1ccccc1)CN2
COc1cccc2cc(/C(=N/O)c3ccccc3)oc12
Cc1cccc(C)c1Nc1c(-c2ccc(Cl)s2)nc2ncccn12

Potency, active:
CCCCCCn1c(=O)[nH]c2nc3cc(N)c(C)cc3nc2c1=O 112 µM
